{
  "source": "PubChem BioAssay AID485314",
  "about": "(National Center for Advancing Translational Sciences (NCATS), 2010)",
  "note": "Out of some 340,000 compounds screened, about 4,500 (1.3%) were called active. Not shown: some 5% with an inconclusive outcome. The list comes from a sample in which actives are over-represented; it also holds similar structures and randomly drawn compounds. A number with no mark means an inactive call. Calls follow the shape of the dose curve; as a rule, active = well fitted inhibition curve with a large enough effect; inconclusive = small, poorly fitted or top-dose-only effect, or another doubt; inactive = no such curve, though single readings can be large or run the other way. % is scaled to controls: 0 for no effect and ±100 for the full control effect; potency is read from the fitted curve at half-maximal effect.",
  "data": [
    {"molecular_target": "DNA polymerase beta (Homo sapiens) (UniProt P06746)", "experiment": "qHTS Assay for Inhibitors of DNA Polymerase Beta", "details": "Pol beta primer extension/strand displacement, fluorescence kinetic; series mostly up to 114 µM; activity change, negative = inhibition: at the top concentration", "procedure,_shortened": "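Values derive from four-parameter Hill fits of normalized kinetic data: reads at 0 and 10 min following addition of 50 nM substrate to 10 nM Pol beta preincubated 15 min with compound.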", "units": {"activity change, negative = inhibition": "%"}, "values": [
      {"smiles": "CCOC(=O)c1c(C)oc2nc(C)nc(N(CC(C)C)CC(C)C)c12", "activity change, negative = inhibition": -0.894},
      {"smiles": "Cc1c(C)n(Cc2ccc(Cl)cc2)c2ccc(C(=O)N3CCN(c4ccccc4F)CC3)cc12", "activity change, negative = inhibition": -25.6},
      {"smiles": "COC(=O)c1ccccc1NC(=O)C1CCN(C(=O)N2CCOc3ccccc32)CC1", "Potency": "89.1 µM (active)"},
      {"smiles": "CC(C)(C)C1CCC(=NNC(=O)c2cc(-c3ccccc3)n[nH]2)CC1", "note": "(stereo not given)", "activity change, negative = inhibition": -0.4},
      {"smiles": "Cc1cc(C)c2nc3nc(C)cc(C)c3c(N)c2c1", "Potency": "39.8 µM (active)"},
      {"smiles": "COc1ccccc1N1CC(C(=O)Nc2nnc(SCC(=O)NCC3CCCO3)s2)CC1=O", "note": "(stereo not given)", "activity change, negative = inhibition": -12.3},
      {"smiles": "CCCS(=O)(=O)Nc1cccc(-c2cn3ccsc3n2)c1", "activity change, negative = inhibition": -12.8},
      {"smiles": "COc1cc(C(=O)OC2CCOC2=O)c([N+](=O)[O-])cc1OC", "note": "(stereo not given)", "activity change, negative = inhibition": 2.75},
      {"smiles": "COc1ccccc1/C=C/c1nc(C#N)c(NC(C)c2ccccc2)o1", "note": "(stereo not given)", "activity change, negative = inhibition": 17.7},
      {"smiles": "CN=C1S/C(=C\\c2c(OC)cc(OC)cc2OC)C(=O)N1C", "activity change, negative = inhibition": 10.1},
      {"smiles": "COc1ccc(S(=O)(=O)/N=C2\\C=C(NS(=O)(=O)c3ccccc3)C(=O)c3ccccc32)cc1", "Potency": "79.4 µM (active)"},
      {"smiles": "Cc1ccc(/C=C(\\C#N)C(=O)Nc2cc(C)ccc2C)cc1", "activity change, negative = inhibition": 0.467},
      {"smiles": "Cc1c(C(=O)N/N=C/c2ccccc2)[nH]c2c([N+](=O)[O-])cccc12", "activity change, negative = inhibition": -0.401},
      {"smiles": "Cc1ccc(Cn2c(C)nc3c(c2=O)c2nc4ccccc4nc2n3Cc2ccco2)cc1", "Potency": "10 µM (active)"},
      {"smiles": "Cc1cc(/C=C2\\SC(=Nc3ccc(N4CCOCC4)cc3)N(C)C2=O)c(C)n1-c1cccnc1", "activity change, negative = inhibition": -4.4},
      {"smiles": "COc1cc(NC(=O)CN2CCN(S(=O)(=O)c3ccc(Br)cc3)CC2)cc(OC)c1", "activity change, negative = inhibition": 2.24},
      {"smiles": "Cc1ccc(S(=O)(=O)c2nc(-c3cccs3)oc2N2CCCCC2)cc1", "activity change, negative = inhibition": 2.94},
      {"smiles": "Cc1nn(-c2ccccc2)c(-n2cccc2)c1C(=O)O", "activity change, negative = inhibition": -15.2},
      {"smiles": "COC(=O)c1sc2ncccc2c1-n1c(C)ccc1C", "activity change, negative = inhibition": 14.6},
      {"smiles": "COc1cccc(Cn2c(SCc3ccc(C(=O)N4CCCCC4)cc3)nc3ccncc32)c1", "activity change, negative = inhibition": 55.1}
    ]}
  ]
}
